Rows were chosen to be rich in hits. Some 31% of all compounds tested hit in one or more screens of this group.
CYP2C19 act: human CYP2C19 activators, primary screen, biochemical, luminescence | Cytochrome P450 2C19 (Homo sapiens), P33261 | recombinant CYP2C19, luciferin-H EGE luminescence; hits give high values; 0 = fully inhibited enzyme, 1 = untreated enzyme | 96,000 tested, under 10 active | AID 1025, 2008 | activation factor at 5 µM;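 active = activation factor of at least 2 at 5 µM in the primary screen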;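 also: 0 = wells with 2.5 mM tranylcypromine and 1 = vehicle-only wells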
Target sequence (P33261 whole entry, looked up): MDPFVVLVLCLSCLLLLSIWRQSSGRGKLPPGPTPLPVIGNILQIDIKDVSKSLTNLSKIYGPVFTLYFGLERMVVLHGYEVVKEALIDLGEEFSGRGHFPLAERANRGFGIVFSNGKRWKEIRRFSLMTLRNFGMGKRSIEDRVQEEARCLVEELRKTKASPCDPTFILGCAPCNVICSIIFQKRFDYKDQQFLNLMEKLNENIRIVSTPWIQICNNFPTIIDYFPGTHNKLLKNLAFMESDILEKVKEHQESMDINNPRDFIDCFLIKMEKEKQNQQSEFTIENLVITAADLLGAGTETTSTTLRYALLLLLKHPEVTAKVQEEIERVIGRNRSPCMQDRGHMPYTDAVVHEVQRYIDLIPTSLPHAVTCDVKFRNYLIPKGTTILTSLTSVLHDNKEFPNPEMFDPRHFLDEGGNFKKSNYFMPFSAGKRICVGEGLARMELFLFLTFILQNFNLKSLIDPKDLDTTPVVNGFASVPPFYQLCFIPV
CYP2C9 act: human CYP2C9 activators, primary screen, biochemical, luminescence. Cytochrome P450 2C9 (Homo sapiens), P11712. recombinant CYP2C9, luciferin-H conversion; hits give high values; factor 1 = untreated enzyme, 0 = blocked. AID 1024, 2008. activation factor at 5 µM. 96,000 compounds, 1.4% hits;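 active = activation factor of 2 or more for CYP2C9 at a 5 µM dose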;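 also: 0 = sulfaphenazole-blocked wells and 1 = vehicle-only wells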
CYP2C19 inh: blockers of cytochrome P450 2C19 activity – biochemical, luminescence, ADME assay, primary screen; P33261; CYP2C19 Supersomes, luciferin-H EGE luminescence, 30 min; inhibition, % at 5 µM; 96,000 compounds, 21% hits;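 active = CYP2C19 inhibition above a set limit at 5 µM in the primary screen, cut at about 50% in these data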;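 also: plate controls were negative control wells for no effect and 2.5 mM tranylcypromine positive control for full effect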
CYP2C9 inh: blockers of cytochrome P450 2C9 activity – biochemical, luminescence, ADME assay, primary screen | CYP2C9 Supersomes, luciferin-H conversion | P11712 | 96,000 compounds, 20% hits | inhibition, % at 5 µM;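 active = blocking of liver enzyme CYP2C9 beyond about 50% at 5 µM, limit read from the data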
PLAP act: PLAP enzyme activators, biochemical, luminescence, HTS | activation fold at 20 µM | purified PLAP enzyme, luminescent substrate read-out; hits give high values | AID 696, 2007 | Alkaline phosphatase, placental type (Homo sapiens), P05187 | 96,000 compounds, 1.2% hits; in the data active = activation fold above about 2
* = called active by the depositor.

How did COc1cccc(C(=O)NCCC2=CCCCC2)c1 do in these assays?
CYP2C19 act: 0.1; CYP2C9 act: 0.6; CYP2C19 inh: 93*; CYP2C9 inh: 43; PLAP act: 0.9

What do the screens show for `CCOc1cc(C2C(C(=O)OCC(C)C)=C(C)N=C3SCCC(=O)N32)ccc1OC(C)=O` (stereo not given)?
CYP2C19 act: 0.5; CYP2C9 act: 0.6; CYP2C19 inh: 52*; CYP2C9 inh: 40; PLAP act: 0.9

How did O=C(CCCCCN1C(=O)c2ccccc2C1=O)Nc1ccccc1 do in these assays?
CYP2C19 act: 0.4; CYP2C9 act: 0.4; CYP2C19 inh: 64*; CYP2C9 inh: 58*; PLAP act: 0.7

How did CSc1nnc(-c2cccc(C)c2)n1N do in these assays?
CYP2C19 act: 0.9; CYP2C9 act: 1.2; CYP2C19 inh: 9; CYP2C9 inh: -17; PLAP act: 0.9

What do the screens show for `CCCS(=O)(=O)C(=C(Nc1ccccc1)Nc1ccccc1)S(=O)(=O)CCC`?
CYP2C19 act: 1.2; CYP2C9 act: 1.3; CYP2C19 inh: -22; CYP2C9 inh: -29; PLAP act: 1.1

Results for O=C(Nc1cc(C(F)(F)F)ccc1N1CCOCC1)c1ccccc1 ?
CYP2C19 act: 0.4; CYP2C9 act: 0.9; CYP2C19 inh: 64*; CYP2C9 inh: 11; PLAP act: 0.9

What do the screens show for `O=C(Cn1c(=O)c2c(ncn2C2CCCC2)n(Cc2ccccc2)c1=O)N1CCc2ccccc21`?
CYP2C19 act: 0.9; CYP2C9 act: 0.9; CYP2C19 inh: 11; CYP2C9 inh: 13; PLAP act: 1.8

How did CS(=O)(=O)N1CCc2cc(-c3csc(NC(=O)Cc4cccs4)n3)ccc21 do in these assays?
CYP2C19 act: 0.1; CYP2C9 act: 0.2; CYP2C19 inh: 90*; CYP2C9 inh: 83*; PLAP act: 0.8

How did O=C(c1ccc(Cl)cc1)N1CCN(c2cc(=O)[nH]nc2-c2ccccc2)CC1 do in these assays?
CYP2C19 act: 1.1; CYP2C9 act: 1; CYP2C19 inh: -9; CYP2C9 inh: 2; PLAP act: 1.2

Results for CCOC(=O)C1=C(C)N=C2SC(C)C(=O)N2C1/C=C/c1ccccc1OC (stereo not given) ?
CYP2C19 act: 0.5; CYP2C9 act: 0.2; CYP2C19 inh: 49; CYP2C9 inh: 80*; PLAP act: 1.7

What do the screens show for `C=CCn1c(Cc2nc3ccccc3[nH]2)n[nH]c1=S`?
CYP2C19 act: 0.2; CYP2C9 act: 0.9; CYP2C19 inh: 76*; CYP2C9 inh: 6; PLAP act: 2*

Results for COc1ccc(S(=O)(=O)Nc2cc(Sc3ncn[nH]3)c(O)c3ccccc23)cc1 ?
CYP2C19 act: 0; CYP2C9 act: 0.1; CYP2C19 inh: 97*; CYP2C9 inh: 94*; PLAP act: 1.8

What do the screens show for `CNC(=O)c1[nH]cnc1C(=O)Nc1cccc(OC)c1`?
CYP2C19 act: 0.3; CYP2C9 act: 0.7; CYP2C19 inh: 67*; CYP2C9 inh: 32; PLAP act: 1.9

How did CCOC(=O)N1CCN(C(=O)CN(c2cccc(C)c2)S(=O)(=O)c2ccccc2)CC1 do in these assays?
CYP2C19 act: 0.5; CYP2C9 act: 0.3; CYP2C19 inh: 48; CYP2C9 inh: 72*; PLAP act: 1.5

What do the screens show for `CN(C)S(=O)(=O)N1CCN(C(=O)c2ccccc2)CC1`?
CYP2C19 act: 0.6; CYP2C9 act: 1; CYP2C19 inh: 44; CYP2C9 inh: -2; PLAP act: 0.9

Results for CCCCn1nnnc1SCC(=O)Nc1ccc2c(c1)OCO2 ?
CYP2C19 act: 0.6; CYP2C9 act: 0.3; CYP2C19 inh: 42; CYP2C9 inh: 70*; PLAP act: 0.8

Results for Cc1cccc(C)c1NC(=O)CSc1nnc(-c2ccco2)c(-c2ccco2)n1 ?
CYP2C19 act: 1.2; CYP2C9 act: 1.2; CYP2C19 inh: -19; CYP2C9 inh: -17; PLAP act: 0.7

Results for O=C(COc1ccc(Cl)cc1)Nc1ccccc1C(=O)NCc1ccco1 ?
CYP2C19 act: 0.9; CYP2C9 act: 0.8; CYP2C19 inh: 9; CYP2C9 inh: 21; PLAP act: 1.3

Source: PubChem
